Measured values reported in PubChem BioAssay.
Activity calls are given as the source filed them. Unless noted, the rule behind the calls is not given here.

Key:
[1] = test system: Wnt5a (protein binding on small-molecule microarray); assay: small molecules binding Wnt5a protein – biophysical, small-molecule microarray, 635/667 nm fluorescence, primary screen (AID 1142); conditions: 635 nm fluorescence, higher = more signal;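 note: fluorescence read at 667 nm with signal to noise per printed feature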
[2] = ATP-based viability of Huh7 replicon cells – cell-based, CellTiter-Glo luminescence, basal, 48 h, cytotoxicity control for HCV replication inhibitor project, primary screen (AID 1143); conditions: higher = more signal, called active from +8 up or from −8 down;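 note: Huh7 hepatoma cells carrying a hepatitis C replication reporter with no stimulus; test concentration not given here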
[3] = Pseudomonas biofilm growth suppression – PAO1 strain, BacTiter-Glo luminescence, LB-PBS, primary screen (AID 1144); conditions: P. aeruginosa PAO1 biofilm, 12 h, higher = more signal
[4] = basal CRE-LacZ reporter activity in PC12 – cell-based, unstimulated, primary screen (AID 1145); conditions: no forskolin, luminescence, 4.5 h, higher = more signal, called active from +8 up or from −8 down
[5] = forskolin-driven CRE-LacZ activity in PC12 – cell-based, CRE-LacZ reporter, forskolin-stimulated, primary screen (AID 1146); conditions: luminescence, 4.5 h, higher = more signal, called active from +8 up or from −8 down;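 note: PC12 cells with 6xCRE LacZ reporter stimulated by forskolin 10 µM; beta-galactosidase reporter signal reflecting CREB driven transcription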
[6] = target: Streptavidin (Streptomyces avidinii) (UniProt P22629); assay: compounds binding control protein streptavidin – biophysical, small-molecule microarray, 635/667 nm fluorescence, artefact control for SMM compound annotation, primary screen (AID 1147); conditions: higher = more signal;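 note: signal reflects streptavidin binding to arrayed compounds as a control protein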
[7] = probe aInhba binding on compound microarray – biochemical, small-molecule microarray, 635/667 nm fluorescence, primary screen (AID 1148); conditions: higher = more signal;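 note: score merges 667nm spot fluorescence with signal-to-noise for antibody binding to printed compounds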
Torsin-1A (Homo sapiens) [8] = target: Torsin-1A (Homo sapiens) (UniProt O14656); assay: TOR1A wild-type binding on microarray – cell lysate, small-molecule microarray, lysate, 635/667 nm, primary screen (AID 1149); conditions: COS7 hTOR1A-WT lysate, 635 nm fluorescence, higher = more signal
Torsin-1A (Homo sapiens) [9] = target: Torsin-1A (Homo sapiens) (UniProt O14656); assay: torsin A mutant lysate binding on microarrays – cell lysate, small-molecule microarray, COS7 lysate, 635/667 nm fluorescence, primary screen (AID 1150); conditions: COS7 hTOR1A mutant lysate, 635 nm fluorescence, higher = more signal;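 note: score pools 667 nm emission and signal to noise measuring lysate protein binding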
[10] = test system: Sonic hedgehog protein (Shh); assay: Sonic hedgehog microarray binding compounds – biochemical, small-molecule microarray, 635/667 nm fluorescence, primary screen (AID 1151); conditions: 635 nm fluorescence, higher = more signal;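 note: Shh protein binding to compounds spotted on small-molecule microarray slides; score combines spot fluorescence intensity with signal-to-noise across triplicate slides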
[11] = optical density shifts of acrAB sulA E. coli – strain DRC41, OD650, 48 h, E. coli filamentation inducer project, primary screen (AID 1152); conditions: higher = more signal, called active from +8 up or from −8 down;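 note: E. coli MC1000 strain DRC41 lacking acrAB efflux pump and sulA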
[12] = probe aLefty1 binding on compound microarray – biochemical, small-molecule microarray, 635/667 nm fluorescence, primary screen (AID 1153); conditions: higher = more signal;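 note: score merges spot fluorescence with signal-to-noise ratio from the scanned slide images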
[13] = plasmodial surface anion channel blockers, osmotic lysis – cell-based, P. falciparum Indochina, OD700, 1 h, primary screen (AID 1154); conditions: P. falciparum Indochina infected RBC osmotic lysis, higher = more signal, called active from +8 up or from −8 down
[14] = plasmodial surface anion channel blockers, osmotic lysis – cell-based, P. falciparum Indochina, OD700, 2 h, primary screen (AID 1155);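 note: lysis reports solute entry through the parasite surface anion channel PSAC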; conditions: P. falciparum Indochina infected erythrocytes, higher = more signal, called active from +8 up or from −8 down
[15] = changes in parasitized red cell lysis, either direction – P. falciparum Indochina, OD700, 3 h, PSAC antagonist project, primary screen (AID 1156); conditions: P. falciparum-infected erythrocytes, osmotic lysis, higher = more signal, called active from +8 up or from −8 down
[16] = plasmodial surface anion channel blockers, osmotic lysis – cell-based, P. falciparum Indochina, OD700, 18 h, primary screen (AID 1157); conditions: P. falciparum Indochina infected erythrocytes, osmotic lysis OD700, 18 h; higher = more signal, called active from +8 up or from −8 down
[17] = S6 kinase pathway phospho-S6 level changes – cell-based, A549, cytoblot, luminescence, serum-stimulated, primary screen (AID 1158); conditions: 5 h, higher = more signal;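 note: serum-stimulated A549 lung adenocarcinoma cells; signal is phosphorylated S6 detected by cytoblot immunostaining with HRP secondary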
[18] = target: NADPH oxidase 2 (Homo sapiens) (UniProt P04839); assay: compounds shifting NOX2 Amplex Red fluorescence – cell-based, HEK293-NOX2, PMA-stimulated, NOX inhibitor project, primary screen (AID 1159); conditions: 45 min, higher = more signal, called active from +8 up or from −8 down; note: test concentration not given here
[19] = target: NADPH oxidase 4 (Homo sapiens) (UniProt Q9NPH5); assay: compounds shifting NOX4 Amplex Red fluorescence – cell-based, HEK293-NOX4, tetracycline-induced, NOX inhibitor project, primary screen (AID 1160); conditions: HEK293-NOX4, Amplex Red H2O2 fluorescence, 45 min; higher = more signal, called active from +8 up or from −8 down
[20] = target: NADPH oxidase 5 (Homo sapiens) (UniProt Q96PH1); assay: compounds shifting NOX5 Amplex Red fluorescence – cell-based, HEK293-NOX5, NOX inhibitor project, primary screen (AID 1161); conditions: HEK293-NOX5, ionomycin, 45 min, higher = more signal
Sequence of NADPH oxidase 5 (Homo sapiens) (Q96PH1 whole entry, looked up): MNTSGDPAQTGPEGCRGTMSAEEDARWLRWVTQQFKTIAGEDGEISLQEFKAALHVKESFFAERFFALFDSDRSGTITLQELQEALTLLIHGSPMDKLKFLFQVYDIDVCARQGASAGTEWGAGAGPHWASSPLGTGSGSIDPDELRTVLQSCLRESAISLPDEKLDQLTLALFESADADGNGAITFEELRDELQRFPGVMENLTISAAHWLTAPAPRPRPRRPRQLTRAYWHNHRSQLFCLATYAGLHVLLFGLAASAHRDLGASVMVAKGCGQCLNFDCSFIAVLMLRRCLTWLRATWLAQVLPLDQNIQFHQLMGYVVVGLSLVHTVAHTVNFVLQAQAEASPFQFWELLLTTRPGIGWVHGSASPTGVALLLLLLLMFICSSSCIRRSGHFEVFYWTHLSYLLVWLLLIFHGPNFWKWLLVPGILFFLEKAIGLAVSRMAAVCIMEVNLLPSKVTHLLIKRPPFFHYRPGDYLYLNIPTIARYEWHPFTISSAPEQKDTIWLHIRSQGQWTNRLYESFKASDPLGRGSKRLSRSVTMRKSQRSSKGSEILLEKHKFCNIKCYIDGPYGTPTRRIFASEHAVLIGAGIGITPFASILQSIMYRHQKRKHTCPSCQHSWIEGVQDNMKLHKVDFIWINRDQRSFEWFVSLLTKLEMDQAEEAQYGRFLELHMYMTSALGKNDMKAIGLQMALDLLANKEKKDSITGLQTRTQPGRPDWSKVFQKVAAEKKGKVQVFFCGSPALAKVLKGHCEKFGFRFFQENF

Sequence of Streptavidin (Streptomyces avidinii) (P22629 whole entry, looked up): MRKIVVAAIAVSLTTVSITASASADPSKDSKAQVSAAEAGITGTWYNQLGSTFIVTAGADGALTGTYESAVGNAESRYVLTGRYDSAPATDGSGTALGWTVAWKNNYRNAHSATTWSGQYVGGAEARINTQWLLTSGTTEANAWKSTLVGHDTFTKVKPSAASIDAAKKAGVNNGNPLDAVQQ
Sequence of NADPH oxidase 4 (Homo sapiens) (Q9NPH5 whole entry, looked up): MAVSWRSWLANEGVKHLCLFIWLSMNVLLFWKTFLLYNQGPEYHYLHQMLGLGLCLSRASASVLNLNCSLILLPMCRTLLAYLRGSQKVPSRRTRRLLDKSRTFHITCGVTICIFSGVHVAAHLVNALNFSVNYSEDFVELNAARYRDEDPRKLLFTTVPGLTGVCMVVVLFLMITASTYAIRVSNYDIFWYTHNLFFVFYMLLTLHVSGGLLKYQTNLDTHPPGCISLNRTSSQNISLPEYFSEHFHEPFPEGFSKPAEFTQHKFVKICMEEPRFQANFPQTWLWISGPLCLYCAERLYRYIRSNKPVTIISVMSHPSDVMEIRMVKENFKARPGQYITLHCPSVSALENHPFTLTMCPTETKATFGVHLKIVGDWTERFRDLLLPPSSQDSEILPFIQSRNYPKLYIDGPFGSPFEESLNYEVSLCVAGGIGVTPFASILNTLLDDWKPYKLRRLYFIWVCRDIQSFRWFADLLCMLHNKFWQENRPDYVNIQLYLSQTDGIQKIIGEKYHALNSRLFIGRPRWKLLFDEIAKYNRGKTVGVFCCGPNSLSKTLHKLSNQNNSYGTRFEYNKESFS
Sequence of Torsin-1A (Homo sapiens) (O14656 whole entry, looked up): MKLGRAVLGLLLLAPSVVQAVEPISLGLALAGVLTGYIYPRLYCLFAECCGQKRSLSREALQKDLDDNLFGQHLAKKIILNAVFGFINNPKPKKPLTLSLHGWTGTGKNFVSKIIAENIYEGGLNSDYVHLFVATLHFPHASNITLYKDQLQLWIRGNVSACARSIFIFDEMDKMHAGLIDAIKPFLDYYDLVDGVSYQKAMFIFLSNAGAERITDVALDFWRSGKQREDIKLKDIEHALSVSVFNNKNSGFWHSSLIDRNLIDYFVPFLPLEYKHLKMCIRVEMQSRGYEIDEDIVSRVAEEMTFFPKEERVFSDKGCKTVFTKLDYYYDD
Sequence of NADPH oxidase 2 (Homo sapiens) (P04839 whole entry, looked up): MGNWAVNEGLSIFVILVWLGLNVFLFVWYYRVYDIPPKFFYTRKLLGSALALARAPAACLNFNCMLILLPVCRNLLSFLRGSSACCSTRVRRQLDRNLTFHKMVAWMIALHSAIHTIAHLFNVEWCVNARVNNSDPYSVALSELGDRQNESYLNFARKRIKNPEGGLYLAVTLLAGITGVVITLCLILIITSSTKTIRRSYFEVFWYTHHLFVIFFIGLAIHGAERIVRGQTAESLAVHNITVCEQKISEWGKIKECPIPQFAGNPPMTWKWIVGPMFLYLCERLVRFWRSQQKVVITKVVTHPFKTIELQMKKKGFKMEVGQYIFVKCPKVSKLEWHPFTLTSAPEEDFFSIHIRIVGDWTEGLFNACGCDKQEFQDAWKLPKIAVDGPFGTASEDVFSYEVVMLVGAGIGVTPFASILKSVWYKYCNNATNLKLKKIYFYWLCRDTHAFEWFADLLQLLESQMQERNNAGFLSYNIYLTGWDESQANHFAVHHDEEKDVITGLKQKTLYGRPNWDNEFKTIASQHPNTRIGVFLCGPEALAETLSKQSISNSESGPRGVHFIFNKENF

SMILES | composite z-score [1] | z-score [2] | z-score [3] | z-score [4] | z-score [5] | composite z-score [6] | composite z-score [7] | composite z-score (Torsin-1A (Homo sapiens) [8]) | composite z-score (Torsin-1A (Homo sapiens) [9]) | composite z-score [10] | z-score [11] | composite z-score [12] | z-score [13] | z-score [14] | z-score [15] | z-score [16] | z-score [17] | z-score [18] | z-score [19] | z-score [20]
CCCNC(=O)[C@@]1(c2ccc([N+](=O)[O-])cc2)CC(=O)N(C(C)C)[C@@H]1c1ccc(CO)cc1 | -0.47 | -1.22 (inactive) | 0.313 (inactive) | 0.558 (inactive) | 0.282 (inactive) | -1.07 | -0.153 | -2.12 | -0.42 | -0.738 | -0.169 (inactive) | -0.207 | 1.4 (inactive) | -0.366 (inactive) | 1.18 (inactive) | 0.205 (inactive) | 0.0662 | -0.144 (inactive) | 0.069 (inactive) | -1.85
C=C1C(=O)C=C2CN(C(=O)c3ccccc3)[C@@](Cc3ccc(OC)cc3)(C(=O)OC)[C@@H]12 | 0.458 | -3.68 (inactive) | 0.249 (inactive) | 0.387 (inactive) | 0.2 (inactive) | 1.72 | 0.863 | 0.124 | 0.319 | 0.193 | -1.79 (inactive) | 1.46 | 2.02 (inactive) | 0.368 (inactive) | 0.218 (inactive) | 1.23 (inactive) | -0.0615 | 0.427 (inactive) | 1.1 (inactive) | 2.68
C=CCC(OC(C)=O)[C@@H]1[C@@H](N(Cc2ccc(-c3ccccc3)cc2)C(=O)c2cccc3ccccc23)c2cc(OCCCO)ccc2N1C(=O)Cc1ccc(OC)cc1 (stereo not given in full) | 0.0948 | -1.62 (inactive) | 0.0108 (inactive) | 0.498 (inactive) | -0.117 (inactive) | 0.0251 | -0.0346 | -0.476 | 0.127 | 0.586 | -1.17 (inactive) | 0.568 | 0.53 (inactive) | 0.525 (inactive) | 0.375 (inactive) | 0.211 (inactive) | -0.0451 | -0.248 (inactive) | -0.0822 (inactive) | -2.28
COc1ccc(C(=O)Nc2ccc(CN3C(=O)[C@@]4(O[C@@H](CCn5cc(CCO)nn5)[C@H]([Si](C)(C)c5ccc(OC)cc5)[C@H]4C)c4ccccc43)cc2)cc1 | 0.236 | -7.97 (inactive) | 0.173 (inactive) | 6.94 (inactive) | -0.632 (inactive) | 0.421 | -0.0791 | 0.671 | 0.411 | 1.4 | -2.53 (inactive) | 0.232 | 27.6 (active) | 16.4 (active) | 2.35 (inactive) | 1.43 (inactive) | -0.368 | -1.81 (inactive) | 0.515 (inactive) | 3.12
O=C1O[C@H](c2ccccc2)[C@H](c2ccccc2)N2[C@H]1[C@@H](C(=O)O)[C@]1(C(=O)Nc3ccc(C#CCCO)cc31)[C@H]2c1ccc(OCCO)cc1 | 0.48 | -0.33 (inactive) | 0.982 (inactive) | 1.17 (inactive) | 0.147 (inactive) | 0.468 | 0.0082 | 0.865 | 1.08 | 0.314 | 0.761 (inactive) | 0.154 | 4.88 (inactive) | 0.927 (inactive) | 0.232 (inactive) | 0.138 (inactive) | 0.112 | 1.43 (inactive) | 1.21 (inactive) | 0.51
O=C1NC(=O)C2C1C=CC(C(O)c1ccc(B(O)O)cc1)N2Nc1ccc(Cl)cc1Cl (stereo not given) | -0.0744 | -0.245 (inactive) | -0.661 (inactive) | -0.515 (inactive) | 0.763 (inactive) | 1.09 | 0.0074 | -1.22 | -0.147 | -0.589 | -2.48 (inactive) | 0.199 | 1.8 (inactive) | 0.917 (inactive) | -0.577 (inactive) | 0.654 (inactive) | -1.07 | -2.66 (inactive) | -5.04 (inactive) | -6.42
CCOC(=O)C[C@H]1[C@H](OC(=O)c2ccccc2-c2ccccc2)[C@@H](NC(=O)c2ccc3ccccc3c2)c2cc(OCCCO)ccc2N1C(=O)Cc1ccc(OC)cc1 | 0.23 | 0.0138 (inactive) | 0.619 (inactive) | 3.37 (inactive) | 0.654 (inactive) | -0.0096 | -0.128 | 0.0216 | 0.768 | -0.314 | -0.878 (inactive) | -0.241 | 4.15 (inactive) | 0.403 (inactive) | -0.681 (inactive) | 0.281 (inactive) | 0.12 | 0.0357 (inactive) | 1.02 (inactive) | 1.01
O=C1NC(=O)C2C1C=CC(C(O)c1ccc([N+](=O)[O-])cc1)N2Nc1ccccn1 (stereo not given) | -0.0851 | 1.06 (inactive) | -0.295 (inactive) | -0.133 (inactive) | -0.728 (inactive) | -0.115 | -0.0059 | 0.419 | -0.306 | -0.371 | -0.55 (inactive) | -0.112 | 0.406 (inactive) | 0.74 (inactive) | 0.067 (inactive) | 0.581 (inactive) | -0.466 | -0.728 (inactive) | -2.61 (inactive) | -1.96
COc1ccc(C(=O)Nc2cccc(CN3C(=O)[C@@]4(O[C@@H](CC(=O)N5CCC[C@H]5CO)[C@H]([Si](C)(C)c5ccc(OC)cc5)[C@H]4C)c4ccccc43)c2)cc1 | 0.107 | -4.18 (inactive) | -0.601 (inactive) | 1.69 (inactive) | -1.55 (inactive) | 0.621 | -0.0454 | 0.313 | 1.15 | 1.26 | -0.184 (inactive) | -0.06 | 4.51 (inactive) | 1.32 (inactive) | 0.691 (inactive) | 0.696 (inactive) | 1.31 | 1.24 (inactive) | 0.982 (inactive) | 4.72
